Counter-ions that a name gives are not always drawn.

The results in this text go back to the supplement of paper PMC6992640.

This assay has as its system UCD52 (cells of a triple-negative basal-like breast cancer xenograft). The assay is described as follows: cell viability of combination (% of vehicle); higher = less cytotoxic. Particulars: 1 µM; 72 h; partner dose: 10 nM. The protocol:
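PDX cells were treated for 72 h with each drug at 1 µM plus carfilzomib (10 nM; 100 nM for WHIM2). Luciferase viability is expressed as percent of vehicle.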
Consider `CC(=O)C1(O)Cc2c(O)c3c(c(O)c2C(OC2CC(N)C(O)C(C)O2)C1)C(=O)c1ccccc1C3=O.Cl` (stereo not drawn) [Idarubicin HCl] + CC(C)C[C@H](NC(=O)[C@H](CCc1ccccc1)NC(=O)CN1CCOCC1)C(=O)N[C@@H](Cc1ccccc1)C(=O)N[C@@H](CC(C)C)C(=O)[C@@]1(C)CO1 [Carfilzomib], for which the “cell viability of combination” value stood at 21.1. For the compound `CN(C)CC=CC(=O)Nc1cc2c(Nc3ccc(F)c(Cl)c3)ncnc2cc1OC1CCOC1.O=C(O)C=CC(=O)O.O=C(O)C=CC(=O)O` (stereo not drawn) [Afatinib dimaleate] + CC(C)C[C@H](NC(=O)[C@H](CCc1ccccc1)NC(=O)CN1CCOCC1)C(=O)N[C@@H](Cc1ccccc1)C(=O)N[C@@H](CC(C)C)C(=O)[C@@]1(C)CO1 [Carfilzomib], the “cell viability of combination” value was determined as 26.6. With `Nc1ncn(C2OC(CO)C(O)C2O)c(=O)n1` (stereo not drawn) [5-Azacytidine] + CC(C)C[C@H](NC(=O)[C@H](CCc1ccccc1)NC(=O)CN1CCOCC1)C(=O)N[C@@H](Cc1ccccc1)C(=O)N[C@@H](CC(C)C)C(=O)[C@@]1(C)CO1 [Carfilzomib] the figure was 68.2. With `O=C1C=CC=CC1=C1NC(=C2C=CC=CC2=O)N(c2ccc(C(=O)O)cc2)N1` [Deferasirox] + CC(C)C[C@H](NC(=O)[C@H](CCc1ccccc1)NC(=O)CN1CCOCC1)C(=O)N[C@@H](Cc1ccccc1)C(=O)N[C@@H](CC(C)C)C(=O)[C@@]1(C)CO1 [Carfilzomib] the figure was 61.2. For the compound `CC(C)(C)NC(=O)C1CC2CCCCC2CN1CC(O)C(Cc1ccccc1)NC(=O)C(CC(N)=O)NC(=O)c1ccc2ccccc2n1.CS(=O)(=O)O` (stereo not drawn) [Saquinavir mesylate] + CC(C)C[C@H](NC(=O)[C@H](CCc1ccccc1)NC(=O)CN1CCOCC1)C(=O)N[C@@H](Cc1ccccc1)C(=O)N[C@@H](CC(C)C)C(=O)[C@@]1(C)CO1 [Carfilzomib], the “cell viability of combination” value worked out at 60.2.

Consider `CC1=C(C(=O)OC(C)C)C(c2cccc([N+](=O)[O-])c2)C(C(=O)OC2CN(C(c3ccccc3)c3ccccc3)C2)=C(N)N1` (stereo not drawn) [Azelnidipine] + CC(C)C[C@H](NC(=O)[C@H](CCc1ccccc1)NC(=O)CN1CCOCC1)C(=O)N[C@@H](Cc1ccccc1)C(=O)N[C@@H](CC(C)C)C(=O)[C@@]1(C)CO1 [Carfilzomib], for which the “cell viability of combination” value is 46.6. With `Cl.Nc1ccn(C2OC(CO)C(O)C2O)c(=O)n1` (stereo not drawn) [Cytarabine hydrochloride] + CC(C)C[C@H](NC(=O)[C@H](CCc1ccccc1)NC(=O)CN1CCOCC1)C(=O)N[C@@H](Cc1ccccc1)C(=O)N[C@@H](CC(C)C)C(=O)[C@@]1(C)CO1 [Carfilzomib], the “cell viability of combination” value amounted to 77.1. As for `CC(C)c1nc(CN(C)C(=O)NC(C(=O)NC(Cc2ccccc2)CC(O)C(Cc2ccccc2)NC(=O)OCc2cncs2)C(C)C)cs1` (stereo not drawn) [Ritonavir] + CC(C)C[C@H](NC(=O)[C@H](CCc1ccccc1)NC(=O)CN1CCOCC1)C(=O)N[C@@H](Cc1ccccc1)C(=O)N[C@@H](CC(C)C)C(=O)[C@@]1(C)CO1 [Carfilzomib], the “cell viability of combination” value was 65.6. With `CCCCCCCCCCCC1=C(O)C(=O)C=C(O)C1=O` [Embelin] + CC(C)C[C@H](NC(=O)[C@H](CCc1ccccc1)NC(=O)CN1CCOCC1)C(=O)N[C@@H](Cc1ccccc1)C(=O)N[C@@H](CC(C)C)C(=O)[C@@]1(C)CO1 [Carfilzomib] the figure was 55.5; with `Clc1ccc(COC(Cn2ccnc2)c2ccc(Cl)cc2Cl)c(Cl)c1.O=[N+]([O-])O` (stereo not drawn) [Miconazole Nitrate] + CC(C)C[C@H](NC(=O)[C@H](CCc1ccccc1)NC(=O)CN1CCOCC1)C(=O)N[C@@H](Cc1ccccc1)C(=O)N[C@@H](CC(C)C)C(=O)[C@@]1(C)CO1 [Carfilzomib], 59.3. For `COCCOC(=O)C1=C(C)NC(C)=C(C(=O)OCC=Cc2ccccc2)C1c1cccc([N+](=O)[O-])c1` (stereo not drawn) [Cilnidipine] + CC(C)C[C@H](NC(=O)[C@H](CCc1ccccc1)NC(=O)CN1CCOCC1)C(=O)N[C@@H](Cc1ccccc1)C(=O)N[C@@H](CC(C)C)C(=O)[C@@]1(C)CO1 [Carfilzomib], the “cell viability of combination” value was determined as 63.2.

Regarding `Nc1ccc2cc3ccc([NH3+])cc3nc2c1.Nc1ccc2cc3ccc([NH3+])cc3nc2c1.O=S(=O)([O-])[O-]` [Proflavine Hemisulfate] + CC(C)C[C@H](NC(=O)[C@H](CCc1ccccc1)NC(=O)CN1CCOCC1)C(=O)N[C@@H](Cc1ccccc1)C(=O)N[C@@H](CC(C)C)C(=O)[C@@]1(C)CO1 [Carfilzomib], the “cell viability of combination” value was 94. As to `COc1nc2ccc(Br)cc2cc1[C@@H](c1ccccc1)[C@@](O)(CCN(C)C)c1cccc2ccccc12` [Bedaquiline fumarate] + CC(C)C[C@H](NC(=O)[C@H](CCc1ccccc1)NC(=O)CN1CCOCC1)C(=O)N[C@@H](Cc1ccccc1)C(=O)N[C@@H](CC(C)C)C(=O)[C@@]1(C)CO1 [Carfilzomib], the “cell viability of combination” value was 68.8.
